# Results from PubChem BioAssay.
# The source made the active and inactive calls.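 The calls were made as follows, unless noted: active = visual image review flags a hit and inhibition of aggregation exceeds 20%; inconclusive = visual hit but inhibition at or below 20%; inactive = no hit on visual image review.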
# What was measured:
# [1] = inhibitors of TNFa-induced NFkB p65 translocation, primary screen, imaging, HUVEC, MLSMR starter and 10KST1 sets (AID 438;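 active = inhibition above 20% together with a positive visual image hit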;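 also: compound added about 3h40 before a 20 min TNFalpha stimulation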;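 as to inhibition: signal is the nuclear over cytoplasmic p65 intensity ratio per well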); settings: HUVEC TNFa-induced p65 nuclear translocation; cell count: measured here: nuclei count (cytotoxicity indicator), at 2.08 µM; inhibition: at 2 µM, stronger effect = higher value, 0% TNFa-plus-vehicle, 100% no-TNFa wells
# [2] = inhibitors of mutant huntingtin aggregation, primary screen, imaging, exon1htt(103Q)mCFP cells, high-content imaging (AID 483); settings: exon1htt(103Q)mCFP cell line, aggregate imaging, at 2 µM; inhibition of aggregation: stronger effect = higher value; nuclei count: measured here: cell count, toxicity;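 also: compound exposure lasted 3 days before fixation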;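 as to nuclei count: percent of the per-plate median nuclei count of sample wells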
# [3] = inhibitors of E-selectin induction by TNFa, primary screen, imaging, HUVEC, immunofluorescence, MLSMR starter and 10KST1 sets (AID 487;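 active = visually confirmed hit in the image check and inhibition above 20%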;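 as to inhibition: signal is fraction of cell area covered by stained E-selectin grains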;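 as to nuclei count: 100% = median nuclei count of all wells on the same plate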); settings: HUVEC TNFalpha-induced E-selectin immunofluorescence imaging, at 2 µM; inhibition: stronger effect = higher value; nuclei count: measured here: cell number, toxicity
# [4] = target: Voltage-gated potassium channel subunit beta-2 (Rattus norvegicus) (UniProt P62483); test: KvBeta enzyme negative modulators, primary screen, biochemical, NADPH fluorescence (AID 622;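 active = fluorescence slope higher than the sample average by over 3 SD, cut at about -0.22 in these data, passing the limit was not always enough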;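 also: slope of raw intensity against log time taken from 70 to 1610 s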); settings: recombinant KvBeta, 4-cyanobenzaldehyde reduction, at 10 µM, stronger effect = higher value
# [5] = target: Voltage-gated potassium channel subunit beta-2 (Rattus norvegicus) (UniProt P62483); test: KvBeta positive modulators, primary screen, biochemical, NADPH fluorescence (AID 623;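 active = NADPH fluorescence slope more negative than the mean of all samples by about 3 SD, 99.7% confidence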;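 also: fluorescence intensity change per second fitted from 20 to 320 s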); settings: Recombinant KvBeta, NADPH fluorescence decrease slope, 10 min; at 10 µM; stronger effect = lower value
# [6] = target: Alpha-2C adrenergic receptor (Homo sapiens) (UniProt P18825); test: modulators of alpha2C/GIRK thallium flux, primary screen, cell-based, HEK293 alpha2C/GIRK1/2 (AID 624;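 active = fluorescence slope after compound addition differing from the mean of all screened samples at 99.7% confidence, in either direction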;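 also: slope of fluorescence ratio to pre-addition baseline per second over 15 to 24 s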); settings: thallium flux BTC fluorescence, at 10 µM, actives lie on both sides
# [7] = inhibitors of Sendai virus-induced IRF3 signaling, primary screen, TLR/RLR signaling modifier project, cell-based, Sendai virus stimulus, luciferase, 10K MLSCN set (AID 602276;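 active = inhibition at or above 50% at 10 µM; inactive = inhibition below 50%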;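 also: firefly luciferase from ISG56 promoter only with Renilla not read in this screen; 0% = Sendai virus plus DMSO and 100% = medium plus DMSO without virus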); settings: HEK293 RL24 IRF3 luciferase reporter, at 10 µM, stronger effect = higher value
# [8] = inhibitors of poly I:C-induced TLR3 signaling, primary screen, cell-based, poly I:C stimulus, luciferase, 10K MLSCN set (AID 602277;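 active = inhibition of the reporter signal at or above 50%; inactive = inhibition below 50%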); settings: HEK293-TLR3 RL24 IRF3 luciferase reporter, at 10 µM, stronger effect = higher value
# Alpha-2C adrenergic receptor (Homo sapiens), sequence (P18825 whole entry, looked up): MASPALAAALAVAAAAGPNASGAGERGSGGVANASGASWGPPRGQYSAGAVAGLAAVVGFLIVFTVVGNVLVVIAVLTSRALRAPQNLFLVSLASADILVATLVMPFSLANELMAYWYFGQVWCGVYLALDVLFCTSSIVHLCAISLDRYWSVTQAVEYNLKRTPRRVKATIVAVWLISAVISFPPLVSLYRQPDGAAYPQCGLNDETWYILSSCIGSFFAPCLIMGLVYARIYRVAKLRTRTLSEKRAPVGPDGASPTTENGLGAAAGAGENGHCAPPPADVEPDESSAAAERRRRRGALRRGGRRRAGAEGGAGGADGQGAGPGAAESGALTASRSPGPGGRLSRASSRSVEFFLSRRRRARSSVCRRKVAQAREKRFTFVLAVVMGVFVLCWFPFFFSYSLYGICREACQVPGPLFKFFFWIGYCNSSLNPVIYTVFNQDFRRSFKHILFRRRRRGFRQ
# Voltage-gated potassium channel subunit beta-2 (Rattus norvegicus), sequence (P62483 whole entry, looked up): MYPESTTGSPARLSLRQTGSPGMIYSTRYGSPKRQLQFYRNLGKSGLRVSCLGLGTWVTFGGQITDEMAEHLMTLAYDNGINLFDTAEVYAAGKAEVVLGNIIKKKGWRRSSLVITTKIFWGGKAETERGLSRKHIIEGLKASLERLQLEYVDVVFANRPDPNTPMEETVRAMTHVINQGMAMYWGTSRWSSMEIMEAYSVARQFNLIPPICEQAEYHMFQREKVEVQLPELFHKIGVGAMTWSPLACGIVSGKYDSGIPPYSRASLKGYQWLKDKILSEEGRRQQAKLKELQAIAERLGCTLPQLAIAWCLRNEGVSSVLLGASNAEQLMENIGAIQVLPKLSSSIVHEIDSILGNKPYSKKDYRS
SMILES,cell count [1],inhibition [1],inhibition of aggregation [2],nuclei count [2],inhibition [3],nuclei count [3],fluorescence slope [4],NADPH fluorescence slope [5],slope [6],inhibition [7],inhibition [8]
O=C(C1CCN(C2CC(=O)N(c3ccc(F)cc3)C2=O)CC1)N1CCOCC1 (centres undefined),326,6.1% (inactive),19.1% (inactive),79.5%,12.7% (inactive),75.9%,-0.512 (inactive),-2.5e-05 (inactive),0.00647 (inactive),7.33% (inactive),13% (inactive)
CCn1cc(C(C)NC(=O)COc2ccc(Cl)cc2C)c(C)n1 (centres undefined),713,-14.6% (inactive),0.6% (inactive),130%,-64.7% (inactive),105%,-0.404 (inactive),-2.9e-05 (inactive),0.00313 (inactive),1.5% (inactive),14.6% (inactive)
Cc1ccc(Cn2c(NCCc3ccccc3)nc3c2c(=O)n(C)c(=O)n3C)cc1,368,6.8% (inactive),6.1% (inactive),98.7%,-203% (inactive),108%,-0.597 (inactive),-6.3e-06 (inactive),0.00517 (inactive),34.6% (inactive),29.6% (inactive)
Cc1csc2nc(CNC(=O)c3ccco3)cn12,518,-8.8% (inactive),-5.9% (inactive),90.4%,-27.7% (inactive),71%,-0.511 (inactive),-5.4e-05 (inactive),0.00553 (inactive),-23.7% (inactive),-70.6% (inactive)
c1ccc2c(Cn3ccnc3)c[nH]c2c1,410,6.5% (inactive),-17.6% (inactive),90%,-12.3% (inactive),96.2%,-0.414 (inactive),-0.000163 (inactive),0.00685 (inactive),6.54% (inactive),38.9% (inactive)
CCSc1oc(-c2cccs2)nc1S(=O)(=O)c1ccccc1,690,-6.7% (inactive),-10.8% (inactive),101%,-16.9% (inactive),104%,-0.56 (inactive),-3.1e-05 (inactive),0.00698 (inactive),14.5% (inactive),34% (inactive)
O=C(C1CCCCC1)N1CCC(c2nc3c(nnn3Cc3ccccc3Cl)c(=O)[nH]2)CC1,372,-1.5% (inactive),-5.2% (inactive),110%,-144% (inactive),115%,-0.359 (inactive),-4.8e-05 (inactive),0.00569 (inactive),11.3% (inactive),26.2% (inactive)
COc1ccc(Cn2nnnc2CN2CCOCC2)cc1,476,2.5% (inactive),-2.3% (inactive),108%,1% (inactive),97.7%,-0.441 (inactive),1.6e-05 (inactive),0.00479 (inactive),16.9% (inactive),15.2% (inactive)
O=C(NCc1ccco1)c1cnc2n(c1=O)CCS2,188,4.4% (inactive),5.7% (inactive),66.8%,7.8% (inactive),93.2%,-0.419 (inactive),-1.2e-05 (inactive),0.00633 (inactive),10% (inactive),2.98% (inactive)
CC(C)CN(CC(C)C)C(=O)CS(=O)(=O)Cc1ccccc1,334,-1.2% (inactive),-5.8% (inactive),98.4%,-51.3% (inactive),116%,-0.492 (inactive),-6.4e-05 (inactive),0.00578 (inactive),6.49% (inactive),16.4% (inactive)
O=c1sc(Nc2ccccc2)nc2ccsc12,323,-9.8% (inactive),-0.2% (inactive),91.4%,-36.8% (inactive),122%,-0.334 (inactive),-2.1e-05 (inactive),0.00308 (inactive),-17.1% (inactive),-57.8% (inactive)
COc1ccc(C(=O)NCc2ccccc2OC)cc1,590,-0.6% (inactive),-15.5% (inactive),107%,-25.9% (inactive),111%,-0.47 (inactive),-0.000293 (inactive),0.00583 (inactive),-2.6% (inactive),-7.58% (inactive)
CCSc1cc(C2C(C(=O)OC)=C(C)NC3=C2C(=O)CCC3)c(C)o1 (centres undefined),737,-6.1% (inactive),8.4% (inactive),96.3%,-52.7% (inactive),129%,-0.593 (inactive),-2.7e-05 (inactive),0.00339 (inactive),16.1% (inactive),22.6% (inactive)
Cc1nc2sc(C(c3ccco3)N3CCN(c4ccccc4F)CC3)c(O)n2n1 (centres undefined),226,-5.9% (inactive),3.8% (inactive),104%,-0.8% (inactive),114%,-0.436 (inactive),-6.1e-06 (inactive),0.00573 (inactive),7.27% (inactive),10.5% (inactive)
